Sensor-assay potency score (higher = more potent) data for 40 sequences are collected here from the OligoGym collection.
Further: reference of the scale not given here.

For the first test, the target named is ZSCAN21. Description: pooled miR-30 sensor sort-seq; sequence = guide strand. The conditions noted are these: shRNA.
With ATATATAACGTCTCTCTCCTGG, the sensor-assay potency score (higher = more potent) was 0.19.

As to TGGATCTTGAGCGAACTCCTGC, the sensor-assay potency score (higher = more potent) is -0.804.

Take TAGACTGGATACACGTCTGTTT: the sensor-assay potency score (higher = more potent) was -0.362.

Turning to TACTCAATCTGCAATCTCGGAC, the sensor-assay potency score (higher = more potent) was -0.338.

With TTAACTAGACTGGATACACGTC, the sensor-assay potency score (higher = more potent) was -0.514.

In the next test the target is ZSCAN2. Described as above. The settings on record: shRNA.
In the case of TAAAGCTTTTTCCACATTCATC, the sensor-assay potency score (higher = more potent) is -1.45.

Regarding TTTCCGAGAATATCTTACGTGA, the sensor-assay potency score (higher = more potent) was -0.583.

On to TATCTCAAAATCACTGTCCTGA, for which the sensor-assay potency score (higher = more potent) was 0.962.

TAGTATACAAAAGCTACCCGAC displayed a sensor-assay potency score (higher = more potent) of -0.627.

Take TTCATTCTCAAACATGTCTTGA: the sensor-assay potency score (higher = more potent) is -0.592.

In the case of TTGTAGTATTTCTCTCCTGTGT, the sensor-assay potency score (higher = more potent) is -0.38.

Take TTCACTGTCCTGAAGGGTCTGG: the sensor-assay potency score (higher = more potent) is 0.109.

The sequence TAAAATTTGAACCATCACTAAA gave a sensor-assay potency score (higher = more potent) of -1.38.

Consider TTAGATTGGAGTTGTAACTAAA, for which the sensor-assay potency score (higher = more potent) was -0.577.

For TACAGCACTGTCCTGAAGGGTC, the sensor-assay potency score (higher = more potent) was -0.556.

The sequence TTGAGGAGGTTGGAGCTCCAGC returned a sensor-assay potency score (higher = more potent) of -0.932.

TTGTAACTAAAGCTTTCGCCGC returned a sensor-assay potency score (higher = more potent) of -0.979.

The target of a further test is ZSWIM5. The description is as above. The conditions noted are these: shRNA.
Sequence TAGCTCATCGTCCAGCTGCAGC yielded a sensor-assay potency score (higher = more potent) of -1.21.

For TTGAGGTTGTCGATGAACTGGG, the sensor-assay potency score (higher = more potent) is -0.0434.

In the case of TTGAGTTGAGTTGCTTTCCAGA, the sensor-assay potency score (higher = more potent) is -0.443.

The sequence TAGAATATGTCCTTGTTCCCAC returned a sensor-assay potency score (higher = more potent) of -0.0166.

Regarding TTCTGTAGCACAGGTCACCAAC, the sensor-assay potency score (higher = more potent) is -1.2.

The sequence TTGTCTGTCATGTTTGTTCCTT returned a sensor-assay potency score (higher = more potent) of -0.0787.

TAGCAATCTTGAATGCATCTTG had a sensor-assay potency score (higher = more potent) of 0.435.

TAGTCTTTCACTTTCCCGCTGG showed a sensor-assay potency score (higher = more potent) of 0.269.

In the case of TAGTGAATACTGTTCGTCTTGG, the sensor-assay potency score (higher = more potent) was -0.686.

Consider TTGCACTAGCTCATCGTCCAGC, for which the sensor-assay potency score (higher = more potent) was -0.629.

As to TTTGTCAGTGGACATGAGCTTT, the sensor-assay potency score (higher = more potent) is -0.796.

With TTAAAGAGTAGTCTTTCACTTT, the sensor-assay potency score (higher = more potent) is -0.123.

Another test has as its target ZZEF1. Described as above. The settings on record: shRNA.
Take TTGAGAAATCTGTAGATCCTGG: the sensor-assay potency score (higher = more potent) is 0.26.

As to TTCTTGTTTTAGTATCTCCATG, the sensor-assay potency score (higher = more potent) is -1.42.

Take TTTAACAGGTCACAGTAGCGAG: the sensor-assay potency score (higher = more potent) was -1.06.

Take TTATAGGCAAACACCAACCCAC: the sensor-assay potency score (higher = more potent) is -0.586.

Take TTAGTGTTTTATACAATCCTTT: the sensor-assay potency score (higher = more potent) is -0.602.

Regarding TTAATCTGGACATAGAGCTGAC, the sensor-assay potency score (higher = more potent) was -0.316.

Sequence TTAACCTCCTTACTATTCCGGT gave a sensor-assay potency score (higher = more potent) of -0.49.

TTCAGCTGCAGGTAGCACCAGG: the sensor-assay potency score (higher = more potent) is -0.559.

Turning to TTTCTTTTGAACTTATGCCCGT, the sensor-assay potency score (higher = more potent) is -0.351.

Turning to TAGCACTTTGCTACTGACTTGA, the sensor-assay potency score (higher = more potent) was found to be 0.394.

TTGAGGAGCAGGTTCTGTCTGA: the sensor-assay potency score (higher = more potent) is -0.0904.
